Screening results as filed in PubChem.
CYP2C19 inhib: inhibitors of human CYP2C19 | P33261 | CYP2C19 Supersomes, luciferin-H EGE luminescence, 30 min | inhibition, % at 5 µM | 21% of 96,000 active | AID 778;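 active means CYP2C19 inhibition above a set limit at 5 µM in the primary screen, cut at about 50% in these data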;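 further: plate controls were negative control wells for no effect and 2.5 mM tranylcypromine positive control for full effect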
Target sequence (P33261 whole entry, looked up): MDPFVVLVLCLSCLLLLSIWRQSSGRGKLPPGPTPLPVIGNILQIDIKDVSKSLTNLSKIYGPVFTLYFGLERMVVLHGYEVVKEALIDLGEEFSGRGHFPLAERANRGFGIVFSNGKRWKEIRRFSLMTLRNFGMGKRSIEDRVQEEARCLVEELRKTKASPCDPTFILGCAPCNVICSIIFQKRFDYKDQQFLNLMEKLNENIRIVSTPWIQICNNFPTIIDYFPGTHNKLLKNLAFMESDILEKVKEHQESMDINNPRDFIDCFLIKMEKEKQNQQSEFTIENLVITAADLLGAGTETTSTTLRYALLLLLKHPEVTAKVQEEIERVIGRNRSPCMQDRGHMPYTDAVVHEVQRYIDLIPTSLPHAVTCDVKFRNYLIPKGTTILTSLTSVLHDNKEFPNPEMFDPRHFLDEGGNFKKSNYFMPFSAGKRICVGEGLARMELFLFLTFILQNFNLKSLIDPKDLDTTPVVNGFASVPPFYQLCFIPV
CYP2C9 act: increases human cytochrome P450 2C9 activity. P11712. recombinant CYP2C9, luciferin-H conversion, luminescence; active compounds read high; factor 1 = untreated enzyme, 0 = blocked. activation factor at 5 µM. 1.4% of 96,000 active;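 active means activation factor of 2 or more for CYP2C9 at a 5 µM dose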;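 further: 0 = sulfaphenazole-blocked wells and 1 = vehicle-only wells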
CYP2C19 activ: activators of human cytochrome P450 2C19; recombinant CYP2C19, luciferin-H EGE luminescence; active compounds read high; 0 = fully inhibited enzyme, 1 = untreated enzyme; activation factor at 5 µM; 96,000 tested, under 10 active;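 active means activation factor of at least 2 at 5 µM in the primary screen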;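 further: 0 = wells with 2.5 mM tranylcypromine and 1 = vehicle-only wells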
sEH act: activators of human soluble epoxide hydrolase. P34913. purified human sEH enzymatic activity, activator screen. activation, % at 2 µM. 0.04% of 91,000 active; in the data active means activation above about 37%
sEH inh: soluble epoxide hydrolase (human) inhibition; P34913; AID 707; inhibition, % at 2 µM; 0.34% of 91,000 active; recombinant human sEH enzymatic activity assay; in the data active means inhibition above about 80%
CYP2C9 inhib: blocks human cytochrome P450 2C9 | AID 777 | P11712 | 20% of 96,000 active | inhibition, % at 5 µM | CYP2C9 Supersomes, luciferin-H conversion, luminescence;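 active means blocking of liver enzyme CYP2C9 beyond about 50% at 5 µM, limit read from the data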
* marks the source's active call; other numbers are inactive results; x = not tested or not shown. Rows were chosen to be rich in hits. Some 27% of all compounds tested hit in one or more screens of this group.

SMILES	CYP2C19 inhib	CYP2C9 act	CYP2C19 activ	sEH act	sEH inh	CYP2C9 inhib
c1ccc(-c2nn3c(C4CCCCC4)nnc3s2)nc1	70*	0.4	0.3	-7	6	59*
CCCn1cc(S(=O)(=O)CC(=O)N2CCc3ccccc32)c2ccccc21	87*	0.2	0.1	x	x	79*
COc1cccc(NC(=O)c2oc3ccccc3c2NC(=O)c2ccc3c(c2)OCO3)c1	5	0.6	0.9	x	x	39
COc1ccc(C2C(C(C)=O)=C(C)N=c3s/c(=C\c4ccc5c(c4)OCO5)c(=O)n32)c(OC)c1 (stereo unspecified)	x	x	x	-4	7	x
CCC(c1nnnn1Cc1ccccc1)N1CCN(C(=O)c2ccco2)CC1 (stereo unspecified)	26	0.8	0.7	24	-26	16
O=C(NC1CCCCC1)N1CCC(n2cnc3ccccc32)CC1	-8	1.2	1.1	28	-28	-17
Cc1ccc(CCNC(=O)C23CN(Cc4ccccc4)CC2C(c2ccc([N+](=O)[O-])cc2)=NO3)cc1 (stereo unspecified)	34	1	0.7	-9	10	3
CCC1(CC)Cc2ccccc2C(=C(C#N)C#N)N1	23	0.8	0.8	6	-4	15
Cc1cc(C)cc(NC(=O)Nc2ccc3c(c2)N(C)C(=O)CS3)c1	1	0.9	1	-63	63	10
Cc1sc2ncnc(NCC(C)(C)N3CCOCC3)c2c1C	22	1	0.8	1	0	4
COc1ccc(-c2cc(C(=O)N3CCN(c4ccccc4)CC3)c3ccccc3n2)cc1OC	89*	0.1	0.1	16	-18	93*
CCOC(=O)c1sc(NC(=O)CSc2ncn(-c3ccccc3)n2)nc1C	29	0.6	0.7	-6	9	37
CCCCN(CC)Cc1ccc(CNC(=O)Nc2ccc(F)cc2)o1	22	0.6	0.8	-2	2	37
O=C(NCCc1ccccc1)c1ccncc1	78*	0.6	0.2	17	-15	38
CCOC(=O)N1CCC(N2C(=O)c3ccccc3C2Nc2ccc(C)cc2)CC1 (stereo unspecified)	48	0.5	0.5	0	-1	48
N#Cc1cccc(C(c2nnnn2Cc2ccccc2)N2CCCC2)c1 (stereo unspecified)	56*	0.8	0.4	-4	3	23
COC(=O)c1ccccc1NC1CC(=O)N(c2c(C)cccc2C)C1=O (stereo unspecified)	34	0.2	0.7	12	-13	78*
Cc1ccc(-c2csc3ncnc(N4CCN(C(=O)c5ccccc5)CC4)c23)cc1	73*	0.2	0.3	4	-2	79*
CCN1CCN(S(=O)(=O)c2ccc(Br)s2)CC1	17	1	0.8	10	-4	-2
CCN1CCCC1CNC(=O)CSc1cc(=O)n(C)c2cc(Cl)ccc12 (stereo unspecified)	-20	1.1	1.2	x	x	-8
O=C(C1CC(c2ccccc2O)=NO1)N1CCCCC1 (stereo unspecified)	70*	0.5	0.3	14	-12	47
COc1ccc(OCC(O)COc2ccc(OC)cc2)cc1	89*	0.5	0.1	x	x	50
Cc1ccc(NC(=O)C2CCN(S(=O)(=O)c3cnc[nH]3)CC2)nc1	7	0.7	0.9	x	x	32
C=CCOC(=O)C1=C(C)NC(=O)NC1C1CC=CCC1 (stereo unspecified)	98*	0.5	0	-20	21	49
O=C(c1ccccc1)N1CCN(CC#CC2(O)CCCCC2)CC1	-10	1.2	1.1	x	x	-17
SMILES	CYP2C19 inhib	CYP2C9 act	CYP2C19 activ	sEH act	sEH inh	CYP2C9 inhib
COc1ccc(C(=O)Nc2ccc(N3CCOCC3)cc2)cc1OC	58*	0.8	0.4	x	x	19
O=C(CSc1nnc(-c2cnccn2)n1Cc1ccco1)Nc1ccc(Br)cc1	-3	0.4	1	-23	25	59*
CCN(CC)c1nc(Nc2ccccc2)nc(Oc2ccc(=O)[nH]n2)n1	11	0.8	0.9	-2	4	24
N#Cc1ccccc1NC(=O)COC(=O)CSc1nc2ccccc2o1	13	0.7	0.9	2	0	28
Cc1ccc(SCc2cn3c(C)csc3n2)cc1	90*	2.9*	0.1	14	-15	-187
CCCCOC1(c2ccccc2)OC(=O)c2ccccc21 (stereo unspecified)	55*	0.4	0.4	6	-6	61*
Cc1ccc2nc(N3CCN(Cc4nnnn4Cc4ccccc4)CC3)c(C#N)cc2c1	78*	0.1	0.2	22	-23	89*
CCC(CC)C(=O)Nc1c2c(nn1-c1ccc(OC)cc1)CS(=O)C2 (stereo unspecified)	23	0.7	0.8	-4	5	27
Cc1cc2cc3c(cc2nc1SCC(=O)N1c2ccccc2CC1C)OCO3 (stereo unspecified)	x	x	x	20	-21	x
N#CC1=C(N)SC(N)=C(C#N)C1c1cccc(Oc2ccccc2)c1	42	0.1	0.6	0	-1	92*
O=C(Nc1ccc(C(=O)Oc2ccccc2)c(O)c1)c1ccco1	41	0.6	0.6	-2	2	42
O=[N+]([O-])c1cccc(S(=O)(=O)N2CCC(c3nc(-c4ccncc4)no3)CC2)c1	38	0.4	0.6	-7	7	60*
COc1ccc(N(CC(=O)Nc2ccc(C)c(C)c2)S(=O)(=O)c2c(C)n[nH]c2C)cc1	82*	0.3	0.2	x	x	72*
CN(Cc1nc(-c2ccncc2)no1)S(=O)(=O)c1ccccc1	99*	0.3	0	8	-14	72*
COc1ccccc1NC(=O)CNC(=O)c1ccc(F)cc1	20	1	0.8	2	3	1
CCN(CC)C(=O)C(=O)N/N=C/c1cccc(Br)c1	2	0.9	1	-9	11	6
Cc1cccc(-c2nc(CS(=O)CC(=O)N3CCc4ccccc4C3)c(C)o2)c1 (stereo unspecified)	7	0.6	0.9	-12	12	42
O=C(Nc1nc(-c2cccs2)cs1)c1ccc(S(=O)(=O)N2CCCCC2)cc1	39	0.4	0.6	2	-4	60*
O=C(/C=N/O)NCc1ccncc1	-3	0.9	1	6	-7	11
O=C(Nc1ccn(C2CC(OC(=O)c3ccccc3)C(CO)O2)c(=O)n1)c1ccccc1 (stereo unspecified)	-8	1	1.1	5	-2	2
CC1(C)CC(=O)C2=C(C1)OC1=C(C(=O)CC(C)(C)C1)C2c1ccc(O)cc1O	20	2.5*	0.8	-3	2	-147
COc1cc(OC)cc(C(=O)NCCCN2CCOCC2)c1	x	x	x	6	-6	x
CCOC(=O)N1CCC(N2C(=O)c3ccc(C(=O)NCc4ccco4)cc3C2=O)CC1	16	0.7	0.8	-22	21	29
Cc1nn(-c2ccccc2)c(Cl)c1/C=C1\SC(=S)NC1=O	4	0.2	1	7	-11	76*
Cc1ccc(OCC(O)CNC(=O)c2ccccc2C(=O)O)cc1 (stereo unspecified)	0	1	1	14	-13	4
Cc1ccc(Oc2ccc(OCC(=O)NC(C)C(=O)O)cc2)cc1 (stereo unspecified)	-5	1.1	1.1	0	1	-8
